Assay outcomes deposited in PubChem by National Center for Advancing Translational Sciences (NCATS).
The sample as a whole holds a higher share of hits than the screen did.
PNC inhibitor: perinucleolar compartment assembly inhibition. PC3M PTB-GFP, PNC prevalence imaging, 16 h; active compounds read low. activity change (PNC), negative = inhibition, % at 10 µM. 140,000 compounds, 3.1% hits;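 active = readout at or below -70, meaning at least 70% loss of cells showing the perinucleolar compartment, a nuclear body marking cancer cells; inconclusive = readout between -30 and a set limit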
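Read-out is percentage of cells bearing a perinucleolar compartment, from automated 20x imaging of fixed, Hoechst-stained PC3M PTB-GFP cells. Cells were seeded 4 h, then exposed 16 h to compound (23 nl of library stock) in duplicate plates.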
IMPase Li inh: cell-permeable IMPase inhibitors with lithium potentiation; CHO-M1 cells, IP1 TR-FRET (IP-One), carbachol + lithium; Potency, µM (highest dose often 59.4 µM), actives largely listed as inhibitors; 210,000 compounds, 0.35% hits; AID 1457;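 also: IP1 builds up when IMPase is blocked and the TR-FRET signal falls; nearly all actives have a fitted effect of over 50% in size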
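Readout is a homogeneous TR-FRET IP1 immunoassay (Ex 320, Em 665 and 620), where raised cytosolic IP1 lowers signal. Cells were CHO-M1 treated 30 min at 37C with test compounds plus a little lithium; AC50 values came from Hill-equation fitting.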
15-hLO-2 inh: 15-hLO-2 (ALOX15B) enzyme inhibition | Potency, µM (series often up to 57.1 µM), hits mostly inhibitors | AID 881 | O15296 | purified 15hLO-2, xylenol orange hydroperoxide absorbance | 110,000 compounds, 0.56% hits; also: nearly all actives have a fitted effect of over 60% in size
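Read-out: hydroperoxide product oxidises ferrous iron, measured as xylenol orange complex via the 573-to-405 nm absorbance ratio after 30 min. Reaction: 50 nM enzyme, 15 min compound preincubation, 45 uM arachidonic acid, 90 min RT, Hepes pH 7.5 with Triton X-100.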
IMPase cell inh: cell-permeable inhibitors of inositol monophosphatase (IMPase) | AID 901 | P97697 | inhibition (IP1 accumulation), % at 46.1 µM | CHO-M1 cells, IP1 accumulation, HTRF TR-FRET ratio | 120,000 tested, under 10 active; active = well fitted curve in the direction sought with a large enough effect in the signal ratio, not every such curve was filed as active; inconclusive = small, poorly fitted or top-dose-only effect, or a change in a side signal; inactive = no such curve, though single readings can be large or run the other way; the % refers to the signal ratio;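 also: cells stimulated with carbachol in lithium chloride buffer; higher means more IMPase inhibition seen as more IP1 and lower FRET ratio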
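Seeded CHO-M1 cells were dosed with compound at up to 46 uM, stimulated with carbachol for 30 min, then lysed in IP-One detection reagents. Higher IP1 lowers the TR-FRET signal.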
12-hLO inh: blocks human 12-lipoxygenase activity | P18054 | purified 12-hLO, xylenol orange hydroperoxide absorbance | Potency, µM (series often up to 57.1 µM), actives largely listed as inhibitors | 150,000 compounds, 0.12% hits; also: nearly all actives have a fitted effect of over 55% in size
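Hydroperoxide formation by human 12-lipoxygenase from 40 uM arachidonic acid was followed colorimetrically via ferric-xylenol orange complex, using the 573/405 nm absorbance ratio. Enzyme concentration was 150 nM, with 30 min reaction at room temperature.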
Hits are given with their value; - = inactive; ? = inconclusive; . = not tested or not shown; [ ] = another dose, or the depositor's remark. Unless noted, calls follow the shape of the dose curve; as a rule, active = well fitted curve in the direction sought with a large enough effect; inconclusive = small, poorly fitted or top-dose-only effect, or another doubt; inactive = no such curve, though single readings can be large; an effect the other way counts as inactive or inconclusive.

SMILES | PNC inhibitor | IMPase Li inh | 15-hLO-2 inh | IMPase cell inh | 12-hLO inh
Cc1ccc(C(=O)Nc2nnc(-c3ccc(C(C)(C)C)cc3)s2)cc1 | - | 3.5µM | - | ? | -
COCCn1c(=O)cnc2cnc(Oc3ccccc3)nc21 | . | - | - | . | .
Nc1nc(Cl)nc2c1ncn2[C@@H]1O[C@@H](CO)[C@@H](O)[C@H]1O | . | . | - | - | -
O=C1CCCN1CCC1CCN(C2CC(=O)N(c3ccc(F)cc3)C2=O)CC1 (stereo not given) | -112 | - | ? | - | -
CCOC(=O)c1ccc(NC2SC(=O)N(Cc3cccc(C(=O)O)c3)C2=O)cc1 (stereo not given) | . | . | . | - | .
CCn1c(/C=C/c2c[nH]c3ccccc23)nc2ccccc2c1=O | . | - | . | . | .
CCC1=C2CC[C@H]3C(=O)N(CC)C(=O)[C@H]3[C@H]2[C@@]2(C)C(=O)N(CC(=O)OC)C(=O)N2C1=O | . | - | - | . | -
COC(=O)c1ccc(NC(=O)CSc2n[nH]c(CC(C)C)n2)cc1 | . | . | . | - | .
Cc1nnc(S(=O)(=O)c2ccc(N=Nc3c(N)nc(N)nc3N)cc2)s1 | . | - | -[11.4 µM] | . | -[11.4 µM]
COc1ccc(Oc2ncc3nc(-c4cccc(C#N)c4)c(=O)n(C)c3n2)cc1 | . | - | - | . | .
O=C(CSc1ncnc2c1oc1ccccc12)NCc1ccc(F)cc1 | - | 25µM | - | - | -
NC(=O)c1cc(-c2ccccc2)nc(Oc2ccccc2)n1 | -116.6 | - | - | - | -
Cc1ccc(C(=O)n2nc(-n3cccc3)c3c(C)cc(C)nc32)cc1 | . | - | . | . | .
O=C(Cn1c(SCC(=O)N2CCCc3ccccc32)nc2ccccc21)N1CCCC1 | -100 | - | . | - | -
O=C(NCc1cccc(C(F)(F)F)c1)c1cc(Cl)ccc1Cl | -108 | - | . | . | -
COc1ccccc1-c1nnc2sc(COc3ccc(Cl)cc3Cl)nn12 | - | - | - | - | -
Cc1ccc(/C=N/NC(=O)c2ccc(Br)o2)s1 | -98 | - | . | . | -
CCN(CC)CC(=O)n1c2c(c3ccccc31)CCCC2 | -100 | - | - | - | -
O=C(CCc1ccccc1)N1CCN(CCO)CC1 | -89 | - | - | - | -
COc1ccc(N2CC(C(=O)Nc3ccc(N4CCOCC4)cc3)CC2=O)cc1 (stereo not given) | -113.4 | - | - | - | -
COc1nn(C(C)C(=O)N2N=C(C(F)F)CC2(O)C(F)F)cc1[N+](=O)[O-] (stereo not given) | ? | - | . | - | -
CCOC(=O)c1[nH]c(C)c(C(=O)OCC)c1C | - | - | - | - | -
COC(=O)[C@@]1(Cc2ccc(OC)cc2)[C@@H]2[C@@H](CC(=O)[C@H]2CC(=O)C(=O)N(C)C)CN1C(=O)c1ccccc1 | -87.7 | - | - | . | -
O=C(NCc1ccccc1)c1ccc(Cc2nc3ccccc3[nH]2)cc1 | . | . | . | . | -
Cc1ccc2nc(N3CCN(C=O)CC3)nc(-c3ccccc3)c2c1 | -100.0 | - | . | - | -
SMILES | PNC inhibitor | IMPase Li inh | 15-hLO-2 inh | IMPase cell inh | 12-hLO inh
COc1cccc(C(=O)N2CCCc3ccccc32)c1 | -85 | - | - | - | -
Cc1cccc(C)c1NC(=O)Cn1cc(C(=O)C2CC2)c2ccccc21 | . | . | . | - | .
COc1ccccc1CNC(=O)C1COc2ccccc2O1 (stereo not given) | - | - | - | - | -
C[C@@](N)(/C=C\c1ccccc1)C(=O)O | . | - | -[11.4 µM] | . | -[11.4 µM]
COc1cc2c(cc1OC)C1(CCCC1)C(N)=C2C#N | -100 | - | . | - | ?
Cn1c(Cc2cccs2)nnc1SC/C=C/c1ccccc1 | -100 | - | . | - | -
COc1ccc(C)cc1NC(=O)Cn1cc(S(=O)(=O)N2CCC(C)CC2)c2ccccc2c1=O | . | . | . | - | .
O=C(O)/C=C\c1cnc[nH]1 | . | . | - | - | -
CN1CC=C2C(C#N)=C(N)C(C#N)(C#N)C(Cc3ccccc3)C2C1 (stereo not given) | -119.2 | - | - | - | -
NSc1nc(N)c2nc(-c3ccccc3)c(-c3ccccc3)nc2n1 | . | - | . | . | .
c1nnc(NC2=NCCC2)s1 | -111 | - | - | - | -
CSCCC=O | . | - | - | . | -
